molecular target: AMP-activated protein kinase, AMPK (Homo sapiens) (UniProt P54646+O43741+P54619+Q9UGJ0+Q9Y478+Q13131+Q9UGI9); assay: AMP-dependent Kinase enzyme assay. An in vitro enzyme assay that detects ADP turnover that is directly proportional to AMPK activity. This uses naive AMPK that is activated during the assay with MK-8722; format: functional; set-up: scale not given: direction of the effect not stated beside the values; details: 30 µM

| Structure (SMILES) | Percent Effect [%] |
| --- | --- |
| CC(Oc1ccc2c(c1)OCO2)C(=O)N1CCC(c2ncc[nH]2)CC1 (stereo not given) | 4.41 |
| CCCN(CCO)S(=O)(=O)c1ccc2[nH]c(=O)[nH]c2c1 | -3.64 |
| CC(C)CN(Cc1ccccn1)Cc1ccccc1OCC(=O)O | -7.24 |
| COc1cc(Cl)cc(CN2CCCC(N3CCOCC3)C2)c1OC (stereo not given) | 4.12 |
| CCOC(=O)C1(NC(=O)CCNc2cc(C)ccc2OC)CCCCC1 | 6.8 |
| Cc1nonc1CNC(=O)C(C)Oc1cccc(F)c1 (stereo not given) | 11.1 |
| Cc1ccccc1SCC(=O)N[C@H]1CC[C@H](n2cnnc2)CC1 | 1.98 |
| CS(=O)(=O)N1CC[C@]2(O)CCN(c3cc(C#N)ccn3)C[C@@H]2C1 | -6.37 |
| COC(=O)c1ccoc1CN(C)CC(=O)NC1CC1 | -3.6 |
| Cc1noc(CCNC(=O)C2CSCN2C(=O)C2CCCC2)n1 (stereo not given) | 3.34 |
| Cc1ccccc1[C@@H]1CN(Cc2ccc(C(F)(F)F)nc2)C[C@H]1C(=O)O | -5.65 |
| CC(C)Cn1ncc(C(=O)NS(=O)(=O)C2CCCC2)c1C1CC1 | 5.57 |
| CSCCC(=O)N1CCN(CC(C)(C)O)CC1 | -5.46 |
| CC(C)c1nnc(CN2CC(n3cccn3)C2)o1 | -4.54 |
| COC(CNC(=O)CNC(=O)c1ccccc1)c1cccc(Cl)c1 (stereo not given) | 4.84 |
| CS(=O)(=O)N1CC[C@]2(O)CCN(c3ccnc(N)n3)C[C@@H]2C1 | -13.7 |
| CN1CCCC1CCNC(=O)c1ccccc1-n1cnc(CN)c1 (stereo not given) | 7.02 |
| CC1(C)OC(=O)N(CC(=O)N2CCC(c3ccccc3F)C2)C1=O (stereo not given) | 12.7 |
| Cc1nc(CN2CCCC2Cn2cccn2)nc2ccccc12 (stereo not given) | -8.75 |
| O=C(CCc1nc(-c2cccnc2)no1)NCC1CCN(C2CC2)C1 (stereo not given) | -2.6 |

| Structure (SMILES) | Percent Effect [%] |
| --- | --- |
| COCCNc1nc(C)nc2c1CCN(C[C@H]1CC[C@@H](N)CC1)CC2 | 1.5 |
| c1cc(NCc2ccsc2)cc(-c2nnc[nH]2)c1 | 14.3 |
| CN(C)CCNC(=O)CCC1CCN(C(=O)c2ccc(O)cn2)CC1 | 7.4 |
| O=C(CCC1CCCN(C(=O)CCN2CCCCO2)C1)N1CCCC1 (stereo not given) | -2.7 |
| COC(=O)c1ccc(C(=O)NCc2ccco2)nc1 | -1.39 |
| CC1COCCN1C(=O)Cc1cc(Cl)c2c(c1)OCCO2 (stereo not given) | 13.4 |
| O=C(NCC(O)c1ccc(F)cc1)C1CCN(C2CCCCC2)CC1 (stereo not given) | -8.77 |
| COc1ncc(NCc2cc(C#N)cs2)cc1C(N)=O | 6.61 |
| FC(F)(F)c1ccnc(N2CCCN(Cc3ccccn3)CC2)n1 | -1.31 |
| CNC(=O)c1cc(NC(=O)Nc2cnn(CC(C)C)c2)ccc1F | -5.42 |
| O=C(NCCS(=O)(=O)N1CCN(c2ncccn2)CC1)C1CC1 | 1.52 |
| COc1cccc2c1OCC(C(=O)NCc1ncc3c(n1)CCC3)C2 (stereo not given) | 6.59 |
| O=C(C1CCOC1)N1CCN(CC2CC2)c2ccccc21 (stereo not given) | 5.43 |
| O=C(Cc1ccc2c(c1)CCC2)NC1CCN(Cc2ccccc2)CC1 | -0.352 |
| Cc1cc(C)c2c(NC(C)c3nncn3C3CCCC3)ncnc2n1 (stereo not given) | 4.35 |
| OC(CNCCc1nnc2ccccn12)c1ccc(F)c(F)c1 (stereo not given) | 14.5 |
| CN(C)S(=O)(=O)NCC1CCN(Cc2ccccc2F)CC1 | -2.6 |
| CC(=O)N[C@H]1CCO[C@@H](c2cccc(NC(=O)Cc3ccccc3)c2)C1 | 7.18 |
| C[C@@H]1CN(C(=O)C2(Cn3cccn3)CC2)CC[C@@]1(O)C1CCOCC1 | 6.2 |
| CN(C)Cc1ccc(C(=O)N2CCCC(COc3ccc(F)cc3)C2)o1 (stereo not given) | 7.84 |
